Consider 9 compounds from PubChem BioAssay.

Assay [1] is described as follows: inhibitors of TNFa-induced NFkB p65 translocation, primary screen, imaging, HUVEC, MLSMR starter and 10KST1 sets (AID 438;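 active = inhibition above 20% together with a positive visual image hit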;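 also: compound added about 3h40 before a 20 min TNFalpha stimulation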;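 as to inhibition: signal is the nuclear over cytoplasmic p65 intensity ratio per well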). Particulars: HUVEC TNFa-induced p65 nuclear translocation; cell count: measured here: nuclei count (cytotoxicity indicator), at 2.08 µM; inhibition: at 2 µM, stronger effect = higher value, 0% TNFa-plus-vehicle, 100% no-TNFa wells.
The nature of assay [2]: inhibitors of mutant huntingtin aggregation, primary screen, imaging, exon1htt(103Q)mCFP cells, high-content imaging (AID 483;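 active = visual image review flags a hit and inhibition of aggregation exceeds 20%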;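 also: compound exposure lasted 3 days before fixation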;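 as to nuclei count: percent of the per-plate median nuclei count of sample wells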). To be noted: exon1htt(103Q)mCFP cell line, aggregate imaging, at 2 µM; inhibition of aggregation: stronger effect = higher value; nuclei count: measured here: cell count, toxicity.
Assay [3] in a line: inhibitors of E-selectin induction by TNFa, primary screen, imaging, HUVEC, immunofluorescence, MLSMR starter and 10KST1 sets (AID 487;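 active = visually confirmed hit in the image check and inhibition above 20%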;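 as to inhibition: signal is fraction of cell area covered by stained E-selectin grains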;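 as to nuclei count: 100% = median nuclei count of all wells on the same plate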). Particulars: HUVEC TNFalpha-induced E-selectin immunofluorescence imaging, at 2 µM; inhibition: stronger effect = higher value; nuclei count: measured here: cell number, toxicity.
Assay [4] in a line: DUSP6 inhibitors restoring Erk phosphorylation by chemical complementation, primary imaging in DUSP6-transfected HeLa (AID 609;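 active = compounds giving at least 50% inhibition in the cell-based MKP-3 phosphatase rescue imaging test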;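 as to inhibition: phospho-Erk level distribution per well compared with pooled transfected vehicle control wells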). Particulars: HeLa MKP-3 transfected, phospho-Erk imaging KS statistic, at 10 µM, cells stimulated with TPA for 15 min.
Assay [5] has as its target Dual specificity protein phosphatase 6 (Homo sapiens) (UniProt Q16828). Described as above. Particulars: HeLa MKP-3 transfected, phospho-Erk imaging KS statistic; at 10 µM; stronger effect = higher value; cells stimulated with TPA for 15 min.
For assay [6], the target named is Voltage-gated potassium channel subunit beta-2 (Rattus norvegicus) (UniProt P62483). The assay is described as follows: KvBeta enzyme negative modulators, primary screen, biochemical, NADPH fluorescence (AID 622;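 active = fluorescence slope higher than the sample average by over 3 SD, cut at about -0.22 in these data, passing the limit was not always enough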;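 also: slope of raw intensity against log time taken from 70 to 1610 s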). Particulars: recombinant KvBeta, 4-cyanobenzaldehyde reduction, at 10 µM, stronger effect = higher value.
Sequence of Voltage-gated potassium channel subunit beta-2 (Rattus norvegicus) (P62483 whole entry, looked up): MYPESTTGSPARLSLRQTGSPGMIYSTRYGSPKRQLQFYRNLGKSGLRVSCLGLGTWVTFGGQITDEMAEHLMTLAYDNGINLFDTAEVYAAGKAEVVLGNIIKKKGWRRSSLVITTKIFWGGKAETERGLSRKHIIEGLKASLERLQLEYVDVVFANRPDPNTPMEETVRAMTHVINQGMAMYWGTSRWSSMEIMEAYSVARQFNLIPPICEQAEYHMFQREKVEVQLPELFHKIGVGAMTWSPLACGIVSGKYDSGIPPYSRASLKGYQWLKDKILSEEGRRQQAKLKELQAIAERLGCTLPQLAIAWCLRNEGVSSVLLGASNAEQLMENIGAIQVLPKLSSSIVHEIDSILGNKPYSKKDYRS
Assay [7] has the same target. The assay is described as follows: KvBeta positive modulators, primary screen, biochemical, NADPH fluorescence (AID 623;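 active = NADPH fluorescence slope more negative than the mean of all samples by about 3 SD, 99.7% confidence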;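 also: fluorescence intensity change per second fitted from 20 to 320 s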). Particulars: Recombinant KvBeta, NADPH fluorescence decrease slope, 10 min; at 10 µM; stronger effect = lower value.
In assay [8] the target is Alpha-2C adrenergic receptor (Homo sapiens) (UniProt P18825). In words: modulators of alpha2C/GIRK thallium flux, primary screen, cell-based, HEK293 alpha2C/GIRK1/2 (AID 624;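 active = fluorescence slope after compound addition differing from the mean of all screened samples at 99.7% confidence, in either direction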;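 also: slope of fluorescence ratio to pre-addition baseline per second over 15 to 24 s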). Particulars: thallium flux BTC fluorescence, at 10 µM, actives lie on both sides.
Sequence of Alpha-2C adrenergic receptor (Homo sapiens) (P18825 whole entry, looked up): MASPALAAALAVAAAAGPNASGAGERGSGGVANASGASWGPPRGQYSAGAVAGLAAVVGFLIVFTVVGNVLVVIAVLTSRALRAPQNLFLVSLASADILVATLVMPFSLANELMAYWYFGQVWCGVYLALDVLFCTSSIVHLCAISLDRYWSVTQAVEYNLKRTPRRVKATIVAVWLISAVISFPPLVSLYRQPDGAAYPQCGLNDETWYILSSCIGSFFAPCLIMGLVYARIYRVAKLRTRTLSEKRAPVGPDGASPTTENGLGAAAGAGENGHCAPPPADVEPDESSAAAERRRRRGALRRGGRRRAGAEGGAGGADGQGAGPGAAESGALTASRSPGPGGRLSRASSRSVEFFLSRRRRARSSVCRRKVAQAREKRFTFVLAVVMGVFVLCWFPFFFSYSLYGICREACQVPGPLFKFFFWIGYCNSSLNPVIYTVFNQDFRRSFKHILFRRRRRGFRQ
Assay [9] can be described thus: inhibitors of larval lipid processing in zebrafish, primary screen, whole organism, PED6 fluorescence, gall bladder and intestine (AID 686;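 active = a full or partial loss of lipid-probe fluorescence in the fish gall bladder, intestine or both, judged by eye; inactive = no fluorescence loss, or compound toxic to the fish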;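 also: larvae 5 to 7 days old with five fish per well; signal comes from phospholipase A2 cleavage of quenched PED6 carried via bile; overnight exposure to compound and PED6 before scoring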). To be noted: Zebrafish larvae PED6 lipid processing, fluorescence scoring; screened at 20 µM (by protocol).
The nature of assay [10]: inhibitors of Chlamydomonas gravitaxis, primary screen, whole organism, Chlamydomonas reinhardtii, WT vs cilia-less mutant, absorbance, 96-well (AID 463189).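 Also: 0% = wild type cc124 cells in DMSO and 100% = ciliumless bld1 mutant cells.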 Particulars: OD600 absorbance, 2 days, at 10 µM, stronger effect = higher value.
The nature of assay [11]: inhibitors of Sendai virus-induced IRF3 signaling, primary screen, TLR/RLR signaling modifier project, cell-based, Sendai virus stimulus, luciferase, 10K MLSCN set (AID 602276;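 active = inhibition at or above 50% at 10 µM; inactive = inhibition below 50%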;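 also: firefly luciferase from ISG56 promoter only with Renilla not read in this screen; 0% = Sendai virus plus DMSO and 100% = medium plus DMSO without virus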). Particulars: HEK293 RL24 IRF3 luciferase reporter, at 10 µM, stronger effect = higher value.
Assay [12] can be described thus: inhibitors of poly I:C-induced TLR3 signaling, primary screen, cell-based, poly I:C stimulus, luciferase, 10K MLSCN set (AID 602277;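 active = inhibition of the reporter signal at or above 50%; inactive = inhibition below 50%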). Particulars: HEK293-TLR3 RL24 IRF3 luciferase reporter, at 10 µM, stronger effect = higher value.
[13] abbreviates: measured here: cell density z-score.
Where [14] appears, read: measured here: nuclear c-Myc green intensity z-score.
The mark [15] stands for this setting: measured here: nuclear pErk red intensity z-score, stronger effect = higher value.

The structures appear in SMILES notation. Values joined by “and” are separate entries in the source; they are usually repeats but may differ in a detail not shown here. Equal values may be shown once. Active and inactive are the calls of the source.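 The calls were made as follows, unless noted: active = inhibition at or above 50% relative to wild type and mutant plate controls; inactive = inhibition below 50%.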

Sequence of Dual specificity protein phosphatase 6 (Homo sapiens) (Q16828 whole entry, looked up): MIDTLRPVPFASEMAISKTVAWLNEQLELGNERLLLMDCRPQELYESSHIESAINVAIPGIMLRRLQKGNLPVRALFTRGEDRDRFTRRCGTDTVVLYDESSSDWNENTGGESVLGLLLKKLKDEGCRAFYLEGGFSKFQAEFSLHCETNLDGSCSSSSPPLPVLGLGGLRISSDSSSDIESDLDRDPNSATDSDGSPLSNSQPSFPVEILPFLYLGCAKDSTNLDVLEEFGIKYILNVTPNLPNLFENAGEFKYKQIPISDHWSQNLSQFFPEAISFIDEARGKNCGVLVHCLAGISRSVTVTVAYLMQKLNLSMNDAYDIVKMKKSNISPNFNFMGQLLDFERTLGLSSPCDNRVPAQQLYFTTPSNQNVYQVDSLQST

Regarding `CC1CNCCN1S(=O)(=O)c1cccc2cnccc12` (stereo not drawn), the cell count in assay [1] worked out at 695. In addition, the inhibition in assay [1] was -8.2% (inactive); in assay [3] it was -58.8% (inactive); in [5], 15.3% (inactive); in assay [10], 0.228% (inactive) and 8.92% (inactive) and 17.2% (inactive); in [11], 15.5% (inactive); in assay [12] it was 43% (inactive). Also, the inhibition of aggregation in assay [2] is 13% (inactive). In addition, the figures for the nuclei count in assay [2] and in assay [3] were 109% and 129%, respectively. Moreover, the values for the z-score in assay [4] (setting [13]), in [4] (setting [14]) and in assay [4] (setting [15]) were -0.528, 0.0835 and -0.173, respectively. In addition, in [6], the fluorescence slope is -0.449 (inactive). In assay [7], the NADPH fluorescence slope is -4.6e-05 (inactive). Moreover, the slope in assay [8] was 0.00348 (inactive). The call in assay [9] was inactive.
As to `COc1ccccc1-n1c(=O)c2c3c(sc2n2c(SC(C)C)nnc12)CCC3`, in [1], the cell count is 643. Also, the inhibition in assay [1] was -11.3% (inactive); in assay [3], -68% (inactive); in [5], -11% (inactive); in [10] it was 34.4% (inactive); in assay [11], 0.779% (inactive); in assay [12] it was 20.4% (inactive). Further, the inhibition of aggregation in assay [2] was 31.3% (active). The nuclei count in assay [2] was found to be 93.7%; in assay [3], 145%. In addition, the z-score is 1.45 in assay [4] (setting [13]), -1.07 in assay [4] (setting [14]) and 1.13 in assay [4] (setting [15]). For the same compound, in [6], the fluorescence slope is -0.248 (inactive). In addition, the NADPH fluorescence slope in assay [7] was 1.3e-05 (inactive). Also, the slope in assay [8] was 0.005 (inactive). Further, the compound was classed as inactive in assay [9].
As for `Cc1ccc(-n2nc3cc(Cl)c(NC(=O)c4ccco4)cc3n2)cc1`, the cell count in assay [1] worked out at 566. The inhibition was -2.6% (inactive) in [1]; -52% (inactive) in [3]; -0.674% (inactive) in assay [5]; 6.11% (inactive) in assay [10]; -16.5% (inactive) in assay [11]; -49.9% (inactive) in assay [12]. For the same compound, in [2], the inhibition of aggregation is -7.2% (inactive). Further, the nuclei count is 112% in assay [2] and 137% in assay [3]. Moreover, the z-score in assay [4] (setting [13]) is -0.552; in assay [4] (setting [14]), 1.17; in [4] (setting [15]), -0.609. Further, in [6], the fluorescence slope was -0.459 (inactive). Moreover, the NADPH fluorescence slope in assay [7] is -5.2e-05 (inactive). Further, in assay [8], the slope is 0.00706 (inactive). In assay [9], the result was inactive.
For the compound `Cc1c(OCC(F)(F)F)ccnc1CS(=O)c1nc2ccccc2[nH]1` (stereo not drawn), the cell count in assay [1] was 654. The inhibition was 0.3% (inactive) in assay [1]; -74.2% (inactive) in assay [3]; 14.6% (inactive) in [5]; -14.9% (inactive) and -4.97% (inactive) in assay [10]; -45.4% (inactive) in [11]; -64.9% (inactive) in [12]. The inhibition of aggregation in assay [2] is 8.2% (inactive). In addition, the nuclei count in assay [2] was found to be 77.3%; in assay [3] it was 98.2%. Besides, the results for the z-score in [4] (setting [13]), in assay [4] (setting [14]) and in assay [4] (setting [15]) were 1.3, -0.826 and -0.353, respectively. The fluorescence slope in [6] was -0.466 (inactive). Besides, the NADPH fluorescence slope in assay [7] was -3.7e-05 (inactive). The slope in [8] was 0.00411 (inactive). In addition, the result in [9] was inactive.
`NS(=O)(=O)c1cc2c(cc1Cl)NC(CSCc1ccccc1)=NS2(=O)=O`: the cell count in assay [1] was 643. Further, the inhibition in [1] is -8.9% (inactive); in assay [3], -78.7% (inactive); in assay [5] it was 9.37% (inactive); in [10], 2.85% (inactive); in [11], 10.8% (inactive); in assay [12] it was 33.9% (inactive). The inhibition of aggregation in assay [2] is 13.9% (inactive). Also, the values for the nuclei count in [2] and in assay [3] were 103% and 116%, respectively. In addition, the z-score in assay [4] (setting [13]) was -0.00243; in assay [4] (setting [14]), -0.584; in assay [4] (setting [15]) it was -0.561. Moreover, in [6], the fluorescence slope is -0.459 (inactive). Besides, in assay [7], the NADPH fluorescence slope is -7.8e-05 (inactive). Moreover, in assay [8], the slope was 0.00625 (inactive). In addition, in [9], the call was inactive.
As for `O=C(O)c1cc(-c2ccccc2)nc2ccccc12`, the cell count in [1] was 572. Further, the inhibition in assay [1] is -5.1% (inactive); in assay [3] it was -66.9% (inactive); in [5] it was -0.493% (inactive); in assay [10] it was -8.89% (inactive); in assay [11], 5.39% (inactive); in [12] it was 34.2% (inactive). Also, the inhibition of aggregation in assay [2] is -4.1% (inactive). Besides, the nuclei count in assay [2] is 92.2%; in assay [3], 121%. In addition, the z-score is 0.461 in [4] (setting [13]), 0.0575 in [4] (setting [14]) and -0.708 in assay [4] (setting [15]). The fluorescence slope in assay [6] is -0.459 (inactive). In assay [7], the NADPH fluorescence slope was -5.4e-05 (inactive). Moreover, the slope in assay [8] was 0.00561 (inactive). Further, the compound was classed as inactive in assay [9].
Regarding `CCN(CC)CCNC(=O)c1cc(Cl)c(N)cc1OC`, the cell count in assay [1] is 552. Further, the inhibition is -4.5% (inactive) in assay [1]; -17.3% (inactive) in assay [3]; -0.493% (inactive) in [5]; 8.75% (inactive) and -3.64% (inactive) in assay [10]; -8.87% (inactive) in assay [11]; 30.5% (inactive) in assay [12]. The inhibition of aggregation in assay [2] was 5.6% (inactive). For the same compound, the nuclei count was 106% in [2] and 120% in assay [3]. The z-score is 0.156 in assay [4] (setting [13]), -0.776 in assay [4] (setting [14]) and 0.343 in assay [4] (setting [15]). Besides, the fluorescence slope in assay [6] is -0.444 (inactive). Also, in [7], the NADPH fluorescence slope is 4.3e-05 (inactive). In addition, in assay [8], the slope is 0.00461 (inactive). Moreover, the compound was classed as inactive in [9].
Turning to `O=C(/C=C/c1ccccc1)c1ccccc1`, in [1], the cell count came out at 614. In addition, the inhibition in assay [1] was -6.5% (inactive); in [3], -56.5% (inactive); in [5], 23.2% (inactive); in [10] it was 21.2% (inactive); in assay [11], -12.6% (inactive); in [12] it was -54.9% (inactive). The inhibition of aggregation in assay [2] was -4.6% (inactive). For the same compound, the nuclei count worked out at 98.3% in assay [2] and 113% in assay [3]. Further, the values for the z-score in assay [4] (setting [13]), in assay [4] (setting [14]) and in assay [4] (setting [15]) were 0.266, 0.631 and 0.428, respectively. In addition, the fluorescence slope in assay [6] was -0.452 (inactive). For the same compound, the NADPH fluorescence slope in assay [7] is -2.2e-05 (inactive). Moreover, the slope in assay [8] is 0.0047 (inactive). In addition, the result in assay [9] was inactive.
As to `N=c1c(C(=O)NCc2ccccc2)cc2c(=O)n3ccccc3nc2n1Cc1ccco1`, in assay [1], the cell count amounted to 365. Moreover, the inhibition in assay [1] was -3.1% (inactive); in assay [3] it was -250% (inactive); in [5] it was 9.39% (inactive); in [10] it was -4.74% (inactive); in assay [11], -0.117% (inactive); in assay [12], 19.6% (inactive). The inhibition of aggregation in assay [2] is -10% (inactive). Also, the nuclei count is 91.6% in assay [2] and 133% in assay [3]. Moreover, the figures for the z-score in assay [4] (setting [13]), in assay [4] (setting [14]) and in assay [4] (setting [15]) were 0.674, 0.212 and -1.53, respectively. Besides, the fluorescence slope in assay [6] was -0.375 (inactive). For the same compound, the NADPH fluorescence slope in assay [7] was -4.7e-05 (inactive). Further, in [8], the slope was 0.00267 (inactive). Moreover, the outcome in assay [9] was inactive.
